Out of some 5,500 compounds screened, about 2,000 (36%) were called active. Inconclusive results (about 18%) are left out. Rule as the data show it: active = normalized growth mostly below about 0.91 (no sharp cut-off); inconclusive = no clear call, values can overlap the other calls; inactive = mostly above about 0.92. The list shows a part of the results.
Assay: chemical genetic growth profiling, strain panel (AID 1159580);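 also: tested at 20 µM; growth read once vehicle control cultures reached saturation at 30 °C; 1 = growth at the plate median or of vehicle wells; lower values mean less growth of the strain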
Conditions: S. cerevisiae deletion strains, growth OD

Measured: normalized growth

NC(C(=O)O)c1cc(=O)[nH]o1 (centres undefined)
inactive: locus YAL013W, strain DEP1, active compounds read low 1.02 | locus YAL040C, strain CLN3, active compounds read low 1.01 | locus YCL061C, strain MRC1 (second series), active compounds read low 1 | locus YDR150W, strain NUM1, active compounds read low 1 | locus YDR363W, strain ESC2, active compounds read low 1.04 | locus YER002W, strain NOP16, active compounds read low 1.01 | locus YGR229C, strain SMI1, active compounds read low 1.04 | locus YMR263W, strain SAP30, active compounds read low 1 | locus YMR307W, strain GAS1, active compounds read low 1.01 | locus YNL153C, strain GIM3, active compounds read low 1.04 | locus YNL175C, strain NOP13, active compounds read low 1.02 | locus YNL197C, strain WHI3, active compounds read low 0.999 | locus YNL224C, strain SQS1, active compounds read low 0.996 | locus YOR083W, strain WHI5 (second series), active compounds read low 1.01

Source: PubChem BioAssay AID1159580 (chemical genetic matrix, 2015)
